Bioassay records: PubChem BioAssay, Broad Institute
An excerpt weighted towards active compounds, which were near 2.4% of everything screened.
C diff growth – inhibitors of Clostridium difficile growth. growth activity, negative = inhibition, % at 16 µg/mL (by protocol). AID 1259249. 86,000 tested, 0.25% active. Clostridium difficile clinical isolate growth, OD600, 24 h; hits give low values;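 active = mean growth activity at or below -80% and every replicate also at or below -80%; inconclusive = mean at or below -80% but some replicate above -80%; inactive = mean growth activity above -80%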;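 also: 0% = DMSO wells and -100% = levofloxacin 16 µg/mL wells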
Pf Dd2 inh – inhibitors of Plasmodium falciparum Dd2 growth; P. falciparum Dd2 growth, SYBR Green, 72 h; hits give low values; activity change, % at 10 µM; 94,000 tested, 2.3% active; AID 1159554; in the data active = activity change below about -80%; inconclusive = no clear call, values can overlap the other calls
The depositor's hits bear a star; ? = inconclusive; / = not tested or not shown; ! = not confirmed by another sample.

SMILES	C diff growth	Pf Dd2 inh
CN(C)CCCNC(=O)C[C@@H]1CC[C@H]2[C@@H](COc3ccc(NC(=O)C4CCC4)cc3C(=O)N2C)O1	1	13
CCCNC(=O)N1[C@H](C#N)[C@H](c2ccc(C#Cc3ccc(F)cc3)cc2)[C@@H]1CO	-3	-87*
CC(=O)N1CC2(C1)[C@H](c1ccccc1)[C@H](CO)N2Cc1ccccc1F	-1	10
Cc1ccc(S(=O)(=O)N(C)C[C@H]2Oc3ccc(NC(=O)Cc4cn(C)c5ccccc45)cc3C(=O)N([C@@H](C)CO)C[C@H]2C)cc1	-2	-33
COc1ccc(NC(=O)Nc2cccc3c2O[C@H](CN(C)C(=O)Nc2ccccc2)[C@@H](C)CN([C@H](C)CO)C3=O)cc1	5	-4
C[C@H](CO)N1C[C@H](C)[C@@H](CN(C)Cc2ccc(C(=O)Nc3ccccc3N)cc2)Oc2ccc(NC(=O)Nc3ccc(C(F)(F)F)cc3)cc2C1=O	/	-90*
COc1ccc(NC(=O)Nc2ccc3c(c2)C(=O)N([C@H](C)CO)C[C@@H](C)[C@@H](CN(C)S(=O)(=O)c2ccc(C)cc2)OCCCC[C@H](C)O3)cc1	/	-75
C[C@@H]1CN([C@H](C)CO)C(=O)c2c(c3ccccc3n2C)-c2ccccc2CO[C@@H]1CN(C)Cc1ccc(Cl)c(Cl)c1	8	-85*
CCC(=O)N(C)C[C@@H]1Oc2cc(C#Cc3ccccc3)ccc2S(=O)(=O)N([C@@H](C)CO)C[C@H]1C	-2	-72
Cc1ccc(S(=O)(=O)N(C)C[C@@H]2Oc3ccc(NC(=O)Cc4cn(C)c5ccccc45)cc3C(=O)N([C@@H](C)CO)C[C@H]2C)cc1	7	-57
COc1ccc(C#Cc2ccc([C@@H]3[C@@H](CO)N4CCCCN(C(=O)Nc5ccc(F)cc5)C[C@@H]34)cc2)cc1	0	-29
OC[C@@H]1[C@H](c2ccccc2)C2(CN(Cc3ccccc3)C2)N1Cc1ccncc1	4	-53
CC(C)CC#Cc1ccc([C@H]2[C@@H](CO)N3C(=O)CN(C(=O)Cc4ccccc4)C[C@H]23)cc1	-7	-85*
COc1ccc(C#Cc2ccc([C@@H]3[C@@H](CO)N4C(=O)CN(C(=O)c5ccccc5)C[C@H]34)cc2)cc1	-7	-87*
COc1ccc(S(=O)(=O)Nc2ccc3c(c2)C(=O)N([C@@H](C)CO)C[C@H](C)[C@H](CN(C)S(=O)(=O)c2ccccc2)OCCCC[C@@H](C)O3)cc1	-11	-69
C[C@@H]1CN([C@H](C)CO)C(=O)c2cccc(NC(=O)Nc3ccc(F)cc3)c2O[C@@H]1CN(C)Cc1ccc(-c2ccccc2)cc1	67	-34
C[C@H]1CCCCO[C@H](CN(C)C(=O)Nc2ccccc2)[C@@H](C)CN([C@@H](C)CO)C(=O)c2cc(N(C)C)ccc2O1	-4	5
Cc1ccc(S(=O)(=O)N(C)C[C@H]2OCCCC[C@@H](C)Oc3ccc(NC(=O)C4CCCCC4)cc3C(=O)N([C@@H](C)CO)C[C@@H]2C)cc1	5	-76
O=C(c1ccc(F)cc1)N1C[C@@H]2N[C@H](C1)C2c1ccc(/C=C/c2ccccc2)cc1 (stereo partly drawn)	-99*!	-27
Cc1nn(C)cc1NC(=O)C[C@@H]1CC[C@@H]2[C@H](COc3ccc(NC(=O)C(C)C)cc3C(=O)N2C)O1	0	-27
Cc1ccc(S(=O)(=O)N(C)C[C@H]2OCCCC[C@H](C)Oc3ccc(NC(=O)C4CCCCC4)cc3C(=O)N([C@@H](C)CO)C[C@@H]2C)cc1	/	-82*
C[C@@H]1CN([C@H](C)CO)C(=O)Cc2cc(NC(=O)Cc3ccccc3)ccc2O[C@@H]1CN(C)Cc1ccc(C(=O)Nc2ccccc2N)cc1	4	-85*
C[C@@H]1CN([C@H](C)CO)C(=O)Cc2cc(NC(=O)c3ccncc3)ccc2O[C@H]1CN(C)S(=O)(=O)c1ccc(Cl)cc1	-3	6
COc1ccc2c3c([nH]c2c1)[C@@H](CO)N(Cc1ccc(F)cc1)CC31CCN(C(C)=O)CC1	/	35
C[C@@H]1CN([C@H](C)CO)C(=O)c2cc(NS(=O)(=O)c3cccs3)ccc2O[C@@H](C)CCCCO[C@@H]1CN(C)S(=O)(=O)c1ccc(F)cc1	19	-89*
COc1ccc2c3c(n(C)c2c1)[C@H](CO)N(Cc1cccnc1)CC31CN(C(=O)NC(C)C)C1	-4	-88*
C[C@@H]1CN([C@H](C)CO)C(=O)c2c(c3ccccc3n2C)-c2ccccc2CO[C@H]1CN(C)Cc1ccc(Cl)c(Cl)c1	12	-89*
C[C@@H]1CCCCO[C@H](CN(C)C)[C@H](C)CN([C@@H](C)CO)C(=O)c2cc(NC(=O)Nc3cccc4ccccc34)ccc2O1	-1	-37
